Out of some 5,500 compounds screened, about 2,000 (36%) were called active. Another 18% or so got no clear call; they are omitted. Cut-off read from the data, not from the text of the source: active = normalized growth mostly below about 0.91 (no sharp cut-off); inconclusive = no clear call, values can overlap the other calls; inactive = mostly above about 0.92. The list shows a part of the results.
Test: chemical genetic growth profiling, strain panel (AID 1159580);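 note: tested at 20 µM; growth read once vehicle control cultures reached saturation at 30 °C; 1 = growth at the plate median or of vehicle wells; lower values mean less growth of the strain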
Settings: growth OD

Measured: normalized growth

CCC(C)C(=O)OC1[C@@H]2CC3=C4CC(=O)O[C@@H](c5ccoc5)[C@]4(C)CCC3[C@@](C)(C2=O)[C@@H](CC(=O)OC)C1(C)C (stereo partly specified)
inactive: S. cerevisiae deletion strains, locus YJL187C, strain SWE1, hits give low values 1.01 | S. cerevisiae deletion strains, locus YJR066W, strain TOR1, hits give low values 0.91 | S. cerevisiae deletion strains, locus YJR075W, strain HOC1, hits give low values 1.01 | S. cerevisiae deletion strains, locus YKL009W, strain mrt4, hits give low values 0.965 | S. cerevisiae deletion strains, locus YKL068W, hits give low values 0.999 | S. cerevisiae deletion strains, locus YKL085W, strain MDH1 (second series), hits give low values 0.988 | S. cerevisiae deletion strains, locus YKL085W, strain MDH1, hits give low values 0.988 | S. cerevisiae deletion strains, locus YKL160W, strain elf1, hits give low values 1.01 | S. cerevisiae deletion strains, locus YKR001C, strain vps1, hits give low values 1.01 | S. cerevisiae deletion strains, locus YKR026C, strain gcn3, hits give low values 1.01 | S. cerevisiae deletion strains, locus YKR091W, strain srl3, hits give low values 1 | S. cerevisiae deletion strains, locus YLL001W, strain dnm1, hits give low values 1.01 | S. cerevisiae deletion strains, locus YLL026W, hits give low values 1 | S. cerevisiae deletion strains, locus YLL041C, strain sdh2, hits give low values 1.01 | S. cerevisiae deletion strains, locus YLR027C, strain aat2, hits give low values 1.02 | S. cerevisiae deletion strains, locus YLR039C, strain RIC1, hits give low values 0.974 | S. cerevisiae deletion strains, locus YLR058C, strain SHM2, hits give low values 1.01 | S. cerevisiae deletion strains, locus YLR102C, strain apc9, hits give low values 1 | S. cerevisiae deletion strains, locus YLR113W, strain HOG1, hits give low values 1.03 | S. cerevisiae deletion strains, locus YLR221C, strain rsa3, hits give low values 0.998 | S. cerevisiae deletion strains, locus YLR258W, strain gsy2, hits give low values 1.01 | S. cerevisiae deletion strains, locus YLR262C, strain YPT6 (second series), hits give low values 0.947 | S. cerevisiae deletion strains, locus YLR268W, strain sec22, hits give low values 0.989 | S. cerevisiae deletion strains, locus YLR320W, strain mms22, hits give low values 1.01 | S. cerevisiae deletion strains, locus YLR342W, strain FKS1 (second series), hits give low values 1 | S. cerevisiae deletion strains, locus YLR342W, strain FKS1, hits give low values 1 | S. cerevisiae deletion strains, locus YLR357W, strain rsc2, hits give low values 0.991 | S. cerevisiae deletion strains, locus YLR370C, strain arc18, hits give low values 1.01 | S. cerevisiae deletion strains, locus YLR371W, strain rom2, hits give low values 1 | S. cerevisiae deletion strains, locus YLR384C, strain iki3, hits give low values 1.02 | S. cerevisiae deletion strains, locus YLR418C, strain cdc73, hits give low values 1.04 | S. cerevisiae deletion strains, locus YML016C, strain PPZ1, hits give low values 0.997 | S. cerevisiae deletion strains, locus YML032C, strain rad52, hits give low values 1.01 | S. cerevisiae deletion strains, locus YML120C, strain ndi1, hits give low values 1 | S. cerevisiae deletion strains, locus YML124C, strain tub3, hits give low values 1.01 | S. cerevisiae deletion strains, locus YMR058W, strain fet3, hits give low values 1.01 | S. cerevisiae deletion strains, locus YMR078C, strain ctf18, hits give low values 1.01 | S. cerevisiae deletion strains, locus YMR125W, strain sto1, hits give low values 1 | S. cerevisiae deletion strains, locus YMR129W, hits give low values 1.01 | S. cerevisiae deletion strains, locus YMR205C, strain PFK2, hits give low values 1 | S. cerevisiae deletion strains, locus YMR223W, strain ubp8, hits give low values 1 | S. cerevisiae deletion strains, locus YMR231W, strain pep5, hits give low values 0.973 | S. cerevisiae deletion strains, locus YMR307W, strain GAS1, hits give low values 1.05 | S. cerevisiae deletion strains, locus YNL067W, strain RPL9B, hits give low values 1.03 | S. cerevisiae deletion strains, locus YNL071W, strain lat1, hits give low values 1.01 | S. cerevisiae deletion strains, locus YNL128W, strain TEP1, hits give low values 0.995 | S. cerevisiae deletion strains, locus YNL183C, strain NPR1, hits give low values 0.927 | S. cerevisiae deletion strains, locus YNL209W, strain ssb2, hits give low values 1 | S. cerevisiae deletion strains, locus YNL233W, strain BNI4, hits give low values 0.995 | S. cerevisiae deletion strains, locus YNL248C, strain rpa49, hits give low values 1 | S. cerevisiae deletion strains, locus YNL250W, strain rad50, hits give low values 1.03 | S. cerevisiae deletion strains, locus YNL271C, strain bni1, hits give low values 1 | S. cerevisiae deletion strains, locus YNL298W, strain CLA4, hits give low values 1.02 | S. cerevisiae deletion strains, locus YNL307C, strain MCK1, hits give low values 1 | S. cerevisiae deletion strains, locus YNL322C, strain KRE1 (second series), hits give low values 0.999 | S. cerevisiae deletion strains, locus YNR049C, strain mso1, hits give low values 1.01 | S. cerevisiae deletion strains, locus YNR052C, strain pop2, hits give low values 1.01 | S. cerevisiae deletion strains, locus YOL012C, strain htz1 1.11 | S. cerevisiae deletion strains, locus YOL147C, strain pex11, hits give low values 1 | S. cerevisiae deletion strains, locus YOR001W, strain rrp6, hits give low values 1.01 | S. cerevisiae deletion strains, locus YOR061W, strain CKA2, hits give low values 0.995 | S. cerevisiae deletion strains, locus YOR069W, strain VPS5, hits give low values 1.01 | S. cerevisiae deletion strains, locus YOR070C, strain gyp1, hits give low values 1.01 | S. cerevisiae deletion strains, locus YOR080W, strain dia2, hits give low values 0.996 | S. cerevisiae deletion strains, locus YOR083W, strain WHI5, hits give low values 1 | S. cerevisiae deletion strains, locus YOR106W, strain vam3, hits give low values 1.02 | S. cerevisiae deletion strains, locus YOR136W, strain idh2, hits give low values 0.994 | S. cerevisiae deletion strains, locus YOR144C, strain elg1, hits give low values 1.01 | S. cerevisiae deletion strains, locus YOR184W, strain ser1, hits give low values 0.983 | S. cerevisiae deletion strains, locus YOR231W, strain MKK1, hits give low values 0.973 | S. cerevisiae deletion strains, locus YOR265W, strain rbl2, hits give low values 0.999 | S. cerevisiae deletion strains, locus YOR270C, strain vph1, hits give low values 1.03 | S. cerevisiae deletion strains, locus YOR290C, strain snf2, hits give low values 0.978 | S. cerevisiae deletion strains, locus YOR316C, strain cot1, hits give low values 1 | S. cerevisiae deletion strains, locus YPL051W, strain arl3, hits give low values 1 | S. cerevisiae deletion strains, locus YPL078C, strain atp4, hits give low values 1.04 | S. cerevisiae deletion strains, locus YPL106C, strain sse1, hits give low values 1.01 | S. cerevisiae deletion strains, locus YPL240C, strain hsp82, hits give low values 1 | S. cerevisiae deletion strains, locus YPL241C, strain CIN2, hits give low values 0.998 | S. cerevisiae deletion strains, locus YPL256C, strain CLN2, hits give low values 0.943 | S. cerevisiae deletion strains, locus YPR119W, strain clb2, hits give low values 1.01 | S. cerevisiae deletion strains, locus YPR141C, strain kar3, hits give low values 1.01 | S. cerevisiae deletion strains, locus YPR163C, strain tif3, hits give low values 1 | S. cerevisiae deletion strains, locus YPR167C, strain met16, hits give low values 0.995 | S. cerevisiae deletion strains, strain wtn01, hits give low values 0.993 | S. cerevisiae strains, strain wild type, hits give low values 0.978

Reference: PubChem BioAssay AID1159580 (chemical genetic matrix, 2015)
